Some test systems named below: SK-MEL-2 melanoma; EKVX NSCLC; SN12C renal; UO-31 renal; TK-10 renal; ACHN renal; CAKI-1 renal; A498 renal; CCRF-CEM leukemia; MOLT-4 leukemia.
Holding throughout (test): NCI-60 one-dose screen, 48 h (100 = growth as untreated, 0 = no growth, -100 = all killed)
Details in all cases: 10 µM unless noted

Our source for the growth values is PubChem BioAssay (NCI).

SMILES strings stand for the structures. This is part of a sample that, as a whole, favours compounds with a hit. Of some 83,000 tested, about 20% had one in any assay.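 The endpoint reported here, percent growth, reads 100 for growth as untreated, 0 for no net growth and -100 for all cells dead.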 Unmarked numbers belong to inactive results. Calls of active or inactive are those of the source. The calls were made as follows: active = growth percent below 10; inactive = the rest.

For `CCN(CC)CCCC(C)Nc1cnc(C(=O)Nc2cccc3ccc(OC)nc23)cn1` (stereo not given), the growth with SK-MEL-2 melanoma was 70.5%; in the assay on EKVX NSCLC, 104%; in the assay with SN12C renal, 78.5%; in the assay with UO-31 renal it was 69.1%; in the assay on TK-10 renal, 91%; in the assay with ACHN renal, -86.5% (active). Moreover, the growth with CAKI-1 renal was 94.7%; with A498 renal it was 46.2%; with CCRF-CEM leukemia, -7.65% (active); in the assay with MOLT-4 leukemia, 53.4%.
As for `Cn1nc(C(F)(F)F)cc1-c1cc(Cl)c(OCc2ccc(Cl)cc2)c(-c2ccc(Cl)c(C(F)(F)F)c2)c1O`, the growth was -33.8% (active) with SK-MEL-2 melanoma; 4.62% (active) in the assay with EKVX NSCLC; 5.76% (active) in the assay with SN12C renal; 0.656% (active) in the assay with UO-31 renal; 2.92% (active) in the assay with TK-10 renal; -11.4% (active) in the assay with ACHN renal. In addition, the growth with CAKI-1 renal was -19.2% (active); in the assay on A498 renal, -41.9% (active); in the assay with CCRF-CEM leukemia, 9.85% (active); in the assay on MOLT-4 leukemia, -14.2% (active).
As for `O=C1C=CC(=O)N1CO`, the growth is 123% in the assay with SK-MEL-2 melanoma; 138% in the assay with EKVX NSCLC; 99% in the assay on SN12C renal; 89.1% with UO-31 renal; 114% in the assay with TK-10 renal; 108% in the assay on ACHN renal. The growth is 117% in the assay on CAKI-1 renal, 113% with A498 renal, 101% with CCRF-CEM leukemia and -32.2% (active) with MOLT-4 leukemia.
On to `CC(=O)N(C)c1ccc(Nc2cc(C)[nH]c3ccc4ncnc4c23)cc1`, for which the growth in the assay on SK-MEL-2 melanoma was 116%; with EKVX NSCLC, 79.4%; with SN12C renal, 61.7%; in the assay with UO-31 renal, 72.6%; in the assay on TK-10 renal, 79.3%; in the assay on ACHN renal it was 55.4%. Besides, the growth with CAKI-1 renal is 80.3%; in the assay on A498 renal, 78.5%; in the assay with CCRF-CEM leukemia it was 28.9%; in the assay on MOLT-4 leukemia, 1.82% (active).
Take `CC(C)=CCC[C@H](C)c1ccc(C)c2c1OCN(CCO)C2`: the growth with SK-MEL-2 melanoma is 99.2%; with EKVX NSCLC, 97.2%; in the assay with SN12C renal it was 79.6%; with UO-31 renal, 42.4%; in the assay on TK-10 renal it was 88.4%; with ACHN renal, 90.1%. Moreover, the growth in the assay with CAKI-1 renal was 91.6%; in the assay on A498 renal, 47.2%; with CCRF-CEM leukemia, 87.5%; in the assay on MOLT-4 leukemia, 101%.
On to `Brc1cccc(-n2ncc3c(Nc4ccc(-c5nnc(-c6ccccc6)o5)cc4)ncnc32)c1`, for which the growth in the assay with SK-MEL-2 melanoma is 115%; in the assay with EKVX NSCLC it was 102%; in the assay with SN12C renal it was 97.8%; with UO-31 renal, 75.9%; in the assay on TK-10 renal it was 120%; in the assay on ACHN renal, 96.7%. Moreover, the growth in the assay with CAKI-1 renal is 90.4%; with A498 renal, 109%; in the assay with CCRF-CEM leukemia, 118%; in the assay with MOLT-4 leukemia, 108%.
Take `C#CC[C@@H]1C[C@]2(C)[C@H]3CC[C@@H]4[C@H]5C(C(=C)C)CC[C@]5(C(=O)NCCCN5CCN(CCCN)CC5)CC[C@@]4(C)[C@]3(C)CC[C@H]2C(C)(C)[C@H]1OC(C)=O` (stereo not given in full): the growth in the assay with SK-MEL-2 melanoma is -18.1% (active); with EKVX NSCLC, 51.9%; in the assay with SN12C renal, -84.4% (active); in the assay with UO-31 renal it was -95.3% (active); in the assay on TK-10 renal, -91.5% (active); with ACHN renal, -97.8% (active). Further, the growth in the assay with CAKI-1 renal is -96.1% (active); with A498 renal, 98.6%; in the assay on CCRF-CEM leukemia, -29.6% (active); in the assay with MOLT-4 leukemia, -28.3% (active).
Take `CN1CCN(Cc2ccc(NC(=O)c3cccc(C#Cc4cnc(N)c5ncccc45)c3F)cc2C(F)(F)F)CC1`: the growth in the assay with SK-MEL-2 melanoma was -1.16% (active); with EKVX NSCLC, 66.8%; in the assay on SN12C renal, 44.5%; in the assay on UO-31 renal, -96.6% (active); in the assay on TK-10 renal, 56.2%; with ACHN renal, -77.2% (active). The growth in the assay on CAKI-1 renal was 33.6%; in the assay on A498 renal, -15.1% (active); with CCRF-CEM leukemia, 7.7% (active); in the assay on MOLT-4 leukemia, 1.77% (active).
For the molecule `O=C(Cn1nncc1CN1C(=O)CSC1=O)Nc1ccc(F)cc1`, the growth is 101% in the assay on SK-MEL-2 melanoma; 92.6% in the assay on EKVX NSCLC; 98.3% in the assay with SN12C renal; 87.6% in the assay with UO-31 renal; 97.9% in the assay with TK-10 renal; 97.9% in the assay with ACHN renal. The growth is 96.4% in the assay on CAKI-1 renal, 76.4% in the assay on A498 renal, 97.4% in the assay with CCRF-CEM leukemia and 105% in the assay with MOLT-4 leukemia.
In the case of `CN1CCN(Cc2ccc(NC(=O)c3cncc(C#Cc4ncc5cnccn45)c3)cc2C(F)(F)F)CC1`, the growth was -12.9% (active) with SK-MEL-2 melanoma; 77.2% with EKVX NSCLC; 54.5% in the assay on SN12C renal; 18.3% with UO-31 renal; 81.4% with TK-10 renal; 30.7% with ACHN renal. In addition, the growth with CAKI-1 renal is 31.5%; with A498 renal, 65.2%; with CCRF-CEM leukemia, 41.9%; in the assay with MOLT-4 leukemia, 43.5%.
With `COc1cc(C)c2c(=O)c3c(oc2c1)C(=O)c1c(O)c(OC)cc(O)c1C3=O`, the growth was -25.7% (active) with SK-MEL-2 melanoma; 32.6% in the assay with EKVX NSCLC; 16.8% in the assay with SN12C renal; 0.808% (active) with UO-31 renal; 23.8% in the assay on TK-10 renal; 0.624% (active) in the assay on ACHN renal. The growth was 12.6% with CAKI-1 renal, 89% in the assay on A498 renal, 10.4% in the assay on CCRF-CEM leukemia and 16.3% with MOLT-4 leukemia.
On to `CCOC(=O)c1ccc(NCCC(=O)O)cc1`, for which the growth in the assay with SK-MEL-2 melanoma was 96.7%; in the assay with EKVX NSCLC, 122%; with SN12C renal, 108%; with UO-31 renal it was 83.1%; with TK-10 renal, 101%; with ACHN renal, 103%. Moreover, the growth was 109% with CAKI-1 renal, 113% with A498 renal, 97.6% with CCRF-CEM leukemia and 87.2% in the assay with MOLT-4 leukemia.
As for `COc1ccc2[nH]cc(/C=C3\C(=O)Nc4ccccc43)c2c1`, the growth in the assay with SK-MEL-2 melanoma was 12.6%; with EKVX NSCLC, 49%; with SN12C renal it was 49.5%; in the assay with UO-31 renal it was -14.7% (active); in the assay on TK-10 renal, 53%; in the assay on ACHN renal it was 34.6%. The growth with CAKI-1 renal was -0.757% (active); in the assay with A498 renal, 40.5%; in the assay with CCRF-CEM leukemia, 14%; with MOLT-4 leukemia, 1.26% (active).
With `O=C(CSc1ccc(Cl)cc1)Nc1ccc(-c2nc3ccccc3s2)c(Cl)c1`, the growth with SK-MEL-2 melanoma was 92.9%; in the assay with EKVX NSCLC, 59.6%; in the assay with SN12C renal it was 46.5%; with UO-31 renal, 38.2%; in the assay on TK-10 renal, 85.4%; with ACHN renal, 54.1%. Moreover, the growth with CAKI-1 renal is 53.5%; in the assay on A498 renal it was 32.1%; with CCRF-CEM leukemia it was 41.6%; in the assay with MOLT-4 leukemia it was 68.3%.
